Test results: PubChem BioAssay AID1117319 (Southern Research Institute, 2015)
Where “and” joins values, the source holds several entries; their conditions need not be identical. Equal values may be shown once. About 1,500 (0.58%) of roughly 260,000 compounds were called active. Another 5% or so got no clear call; they are omitted.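 How the source made its calls: active means inhibition above a set limit at one or more doses, reproduced on every date tested; inconclusive means results disagree between test dates, or hit never tested in dose response; inactive means the rest.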 Not all results are given here. Potency and affinity values are given separately.

Molecular target: Virion infectivity factor (Human immunodeficiency virus type 1 group M subtype B (isolate BH10)) + Virion infectivity factor (Human immunodeficiency virus type 1 group M subtype B (isolate BRU/LAI)) + Virion infectivity factor (Human immunodeficiency virus type 1 group M subtype B (isolate PCV12)) + Virion infectivity factor (Human immunodeficiency virus type 1 group M subtype B (isolate HXB2)) + DNA dC->dU-editing enzyme APOBEC-3G (Homo sapiens) (UniProt P69720+P69721+P69722+P69723+Q9HC16)
Test: HIV-1 Vif–A3G interaction blockers – biochemical, TR-FRET, GST-Vif 1-94, biotin-A3G peptide, dose response retest, primary screen (AID 1117319);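 further: Vif residues 1-94 fused to GST binding biotinylated APOBEC3G peptide 110-148; 0% = full assay without inhibitor and 100% = GST in place of GST-Vif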
Conditions: TR-FRET GST-Vif / biotin-A3G peptide binding; hits give high values

inhibition, inactive:
CC(CCc1ccccc1)N(C)CC(O)c1cccc([N+](=O)[O-])c1 (stereo unspecified) -11.1%, Nc1ccn([C@@H]2O[C@H](CNCc3cccc(OC4CCCC4)c3)[C@@H](O)[C@H]2O)c(=O)n1 3.81%, COc1ccc([C@@H]2C[C@@H](c3ccccc3)Oc3cc(OC)cc(OC)c32)cc1 -2.19%, Clc1ccc(OCCCc2nc(-c3cccnc3)no2)c(Cl)c1 21.6%, CC(C)c1ccc(-c2nc(N3CCCCC3)[nH]c(=O)c2C#N)cc1 -2.18%, N#Cc1c(N2CCN(c3ccc(F)cc3)CC2)nc(N)c2c(N)nc3c(c12)CC(=O)N3C1CC1 1.08%, CN(CCC#N)C(=O)COC(=O)c1ccc(Cl)cc1O 6.5%, COc1ccc(-n2nnnc2-c2cnc3cc4c(cc3c2C)OCO4)cc1 2.05%, O=C(Cn1c2c(c(-c3ccccc3Cl)cc1=O)CCC2)NCCCN1CCOCC1 22.2%, CCCCNC(=O)Cn1c2c(c(-c3ccccc3Cl)cc1=O)CCC2 11.2%, CC(=O)c1ccc(NC(=S)N2CCCC(C(F)(F)F)C2)cc1 (stereo unspecified) -3.97%, COC(=O)C1=C(C)Nc2[nH]c(=S)[nH]c(=O)c2C1c1ccc(O)cc1 (stereo unspecified) -3.71%, Cc1ccc(C2C3=C(CCCC3=O)Nc3[nH]c(=S)[nH]c(=O)c32)cc1 (stereo unspecified) 15.3%, COc1ccc(Nc2ccc([N+](=O)[O-])cc2[N+](=O)[O-])cc1 -7.01%, O=C(NC(=O)c1ccccc1)NC1(C(F)(F)F)OCCO1 -4.29%, O=C(NCC1CCCO1)C(c1cccnc1)N(C(=O)Cc1cccs1)c1ccccc1 (stereo unspecified) 28.6%, Cc1ccc2c(c1)CC1(CN2C)C(=O)OC(C)(C)OC1=O 24.2%, COc1ccc2c(c1)C(=O)N(c1ccc(C)cc1)C(=O)C2 1.47%, CC(C)c1ccc(CN(C(=O)/C=C/c2ccco2)C2CCS(=O)(=O)C2)cc1 (stereo unspecified) 30.9%, CC1=NN(c2ccccc2)C(=O)/C1=C/C=C/c1ccccc1 5.22%, Cc1n[nH]c(=O)n1-c1ccc(C(C)C)cc1 -7.48%, CCc1ccc(N2C(=O)C3ON(c4ccccc4)C(c4ccco4)C3C2=O)cc1 (stereo unspecified) -3.31%, O=C1NC(=O)C(=CC=Cc2ccccc2)S1 2.69%, CCOC(=O)C1=C(C)N(c2ccc(OCC)cc2)C(=O)/C1=C\c1ccco1 10.7%, Cc1ccc(CC2S/C(=N/N=C/c3ccco3)NC2=O)cc1 (stereo unspecified) 4.38%, Cc1ccc(N2C(=O)c3n[nH]c(C)c3C2c2ccco2)cc1 (stereo unspecified) -7.3% and 4.08%
